aSyn 5UTR act: Activators working through SNCA 5'UTR binding (MLPCN) | alpha-synuclein 5'UTR reporter, activators screen | activity score, % (tested at 7.5 µM), hits read low | actives 7.1% (n = 300,000); in the data active = activity score below about -60%
* marks the source's active call; other numbers are inactive results. Only a sample is shown.

SMILES | aSyn 5UTR act
Cc1cccc(NC(=O)c2ccc(OCC3CCCO3)cc2)c1C (stereo unspecified) | -69.7*
c1ccc(C2=NNC(c3ccccn3)=NN2)nc1 | -118.0*
O=[N+]([O-])c1cccc(-c2nc(-c3ccncc3)no2)c1 | -88.7*
COc1ccc2[nH]c(C(=O)N/N=C/c3ccccc3OC)cc2c1 | -119.0*
COc1ccc(-c2ccc(SCC(=O)Nc3nnc(C)s3)nn2)cc1 | -87.4*
Cc1ccc(-c2nn3cnnc3c3ccccc23)cc1C | 64.2
COc1cc(/C=N/NC(=O)COc2ccc(C)cc2)ccc1OC(=O)c1cccs1 | -64.7*
O=C(c1cc(COc2ccc(F)cc2Cl)on1)N1CC2C[C@@H]3CC1C[C@H](C2)C3 | -190.4*
Cn1c(=O)c(C(=O)NC2CCCCCCC2)c(O)c2ccccc21 | -166.3*
O=C(CCl)NN1C(=O)NC(c2ccccc2)(c2ccccc2)C1=O | -85.7*
Cc1ccc(Cl)c2sc(NC(=O)C3=COCCO3)nc12 | -78.9*
O=C(NCCc1nnc2ccccn12)c1cccs1 | -66.8*
C=CCNC(=O)c1c(Br)cnn1-c1ccc(C)cc1 | -87.8*
N/C(=N\OC(=O)/C=C/c1ccccc1)c1ccccn1 | -99.4*
O=C(/C=C/c1ccco1)c1ccccc1O | -64.9*
O=C(Oc1ccccc1)N1CCN(c2ccccc2F)CC1 | -64.7*
O=c1cc(CNc2cc(C(F)(F)F)cc(C(F)(F)F)c2)nc2sccn12 | 65.2
COc1ccc(-c2nnc(SCc3nc4ccccc4c(=O)[nH]3)o2)cc1 | -69.7*
CSc1nnc(NC(=O)C23CC4CC(CC(C4)C2)C3)s1 | -127.9*
c1ccc2[nH]c(SCC3CCCCO3)nc2c1 (stereo unspecified) | -76.3*
COc1ccc(NC(=O)Nc2ccc([N+](=O)[O-])cc2)cn1 | -102.1*
Cc1nnc(Nc2ccc3c(c2)OCO3)c2ccccc12 | -80.3*
O=C(NCC1CCCCC1)c1cc2ccccc2cc1O | -109.1*
CC(C)Sc1nnc(NC(=O)c2ccco2)s1 | -64.2*
O=C(Nc1cccc(-c2cn3ccccc3n2)c1)c1cc2ccccc2oc1=O | -99.9*
SMILES | aSyn 5UTR act
Cc1cc(-c2nnco2)c(C)n1-c1ccccc1 | -101.2*
CCc1ccccc1NC(=O)c1cccc(NC(=O)/C=C/c2ccco2)c1 | -100.0*
Cc1cccc2nc(CSc3nc4ccccc4o3)cn12 | -88.8*
Cc1ccc(NC(=O)N2C(=O)C3(OCCO3)c3ccccc32)cc1 | -164.5*
CCCOc1ccc(-c2nnc(N)s2)cc1 | -136.0*
CCOc1ccc(NCc2nc3ccccc3n2CCOc2ccccc2)cc1 | -66.7*
Cc1ccc(CC(=O)Nc2ccc(Cl)cn2)cc1 | -101.1*
COc1c(O)ccc(/C=N/NC(=O)c2ccc3c(c2)OCCO3)c1[N+](=O)[O-] | -110.4*
CS(=O)(=O)c1cccc(C(=O)Nc2ccc3c(c2)OCCCO3)c1 | -100.6*
CC1CCN(C(=O)CCN2C(=O)/C(=C/c3cccs3)SC2=S)CC1 | -74.7*
Cc1coc2c1C(=O)C(=O)c1c-2ccc2c(C)cccc12 | -64.2*
O=C(NC1CCCCC1)c1ccc(S(=O)(=O)c2ccccc2Cl)c([N+](=O)[O-])c1 | -94.9*
O=C(/C=C/c1ccco1)Nc1cccc2cccnc12 | -167.8*
Cc1cccc(NC(=O)c2ccc(NCCO)c([N+](=O)[O-])c2)n1 | -94.8*
CN1CCCN(C(=O)/C=C/c2ccc(Cl)cc2Cl)CC1 | -62.1*
O=C(c1cc2ccccc2oc1=O)N(c1ccccc1)C1C=CS(=O)(=O)C1 (stereo unspecified) | -102.4*
O=C(CCc1nc2ccccc2s1)c1ccccc1 | -84.6*
O=C(NC1CCN(Cc2ccccc2)CC1)c1ccc(Cn2c(=S)[nH]c3ccc(N4CCOCC4)cc3c2=O)cc1 | -91.9*
O=C1CCN(Cc2ccccc2)CCN1CCSc1ccccc1 | -77.9*
CC(C)(C)c1csc(NC(=O)c2cccs2)n1 | -83.7*
COC(=O)Nc1nnc(-c2ccccc2Cl)s1 | -94.2*
CCN(CC)C(=O)c1ccc2c(c1[N+](=O)[O-])C(=O)c1ccccc1C2=O | -93.3*
COc1ccc2sc3ccccc3c(=O)c2c1 | -169.7*
CCCCn1nc(NC(=O)COC)c2cc3cc(OC)ccc3nc21 | -77.6*
CC(=O)c1ccc(OCc2cc(C(=O)N(C)C3CCOC3)no2)cc1 (stereo unspecified) | -129.6*
SMILES | aSyn 5UTR act
Cc1nc(Nc2nc(-c3ccccc3)cc(=O)[nH]2)nc2ccccc12 | -119.8*
O=C1OCCC1Sc1nnc(-c2ccc3c(c2)OCO3)o1 (stereo unspecified) | 54.8
CN(Cc1cccnc1)C(=O)c1cc(COc2ccc3c(c2)CCCC3)on1 | -127.4*
O=C(Nc1nc2ccccc2[nH]1)C12CC3CC(CC(C3)C1)C2 | -181.4*
Cc1c(C(=O)NC(=S)NCC(C)C)oc2ccccc12 | -190.6*
CCSc1ccc(-c2cccc([N+](=O)[O-])c2)nn1 | -89.0*
COc1ccc(CCN2CC(C(=O)N(C)Cc3ccc(C)o3)CCC2=O)cc1 (stereo unspecified) | -86.9*
COc1ccc(-c2cc3nc4n(c(=O)c3s2)CCC4)cc1 | 58.8

Source: PubChem (Broad Institute)
